COUP-TFII inh – NR2F2 transcriptional activity inhibitors, primary screen, cell-based, luciferase reporter, HEK293T, luminescence; inhibition, % at 8.6 µM; actives 0.7% (n = 370,000); HEK293T NGFI-A luciferase reporter; AID 686940, 2013; COUP transcription factor 2 (Homo sapiens), P24468;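 active = inhibition above a per-plate cutoff, mean inhibition of test wells between control levels plus 3 SD, cut at about 38% in these data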;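 note: cells cotransfected with COUP-TFII expression vector driving the NGFI-A reporter; 0% = median of COUP-TF2 test wells and 100% = reporter-only cells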
Target sequence (P24468 whole entry, looked up): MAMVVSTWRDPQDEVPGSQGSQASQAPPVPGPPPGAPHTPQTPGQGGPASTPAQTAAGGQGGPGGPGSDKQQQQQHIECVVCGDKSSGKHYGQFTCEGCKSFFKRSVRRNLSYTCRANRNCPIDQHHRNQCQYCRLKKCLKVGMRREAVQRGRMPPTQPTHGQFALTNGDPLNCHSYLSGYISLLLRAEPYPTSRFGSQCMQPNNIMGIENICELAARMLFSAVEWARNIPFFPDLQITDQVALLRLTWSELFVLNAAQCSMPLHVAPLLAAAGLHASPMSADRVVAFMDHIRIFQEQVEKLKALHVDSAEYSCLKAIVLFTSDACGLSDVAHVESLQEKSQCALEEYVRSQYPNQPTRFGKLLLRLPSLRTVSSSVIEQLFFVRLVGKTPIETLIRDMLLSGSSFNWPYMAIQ
NCOA1 inh – SRC1 coactivator transcriptional activity inhibitors, primary screen, cell-based, luminescence; Nuclear receptor coactivator 1 (Homo sapiens), Q15788; HEK293 GAL4-SRC1 luciferase reporter; inhibition, % at 3.6 µM; actives 0.12% (n = 360,000); AID 588354, 2011;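 active = inhibition above the campaign mean plus 3 SD, with each screening campaign given its own cutoff, cut at about 60% in these data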;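 note: 0% = DMSO treated cells and 100% = gossypol at 36 µM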
NR5A2 inv ag – LRH-1 (NR5A2) inverse agonists, primary screen, cell-based, luminescence, HEK293T, StAR-luciferase reporter | LRH-1 transfected, 24 h | AID 602396, 2012 | Nuclear receptor subfamily 5 group A member 2 (Homo sapiens), O00482 | inhibition, % at 3.6 µM | actives 0.13% (n = 360,000);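 active = inhibition above the mean inhibition of all tested compounds plus 3 SD, cut at about 73% in these data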;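 note: 0% = DMSO wells and 100% = reporter-only cells lacking LRH-1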
NCOA3 inh – SRC3 coactivator transcriptional activity inhibitors, primary screen, cell-based, luminescence. actives 0.17% (n = 360,000). AID 588352, 2011. HEK293 GAL4-SRC3 luciferase reporter. inhibition, % at 3.6 µM. Nuclear receptor coactivator 3 (Homo sapiens), Q9Y6Q9;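 active = inhibition above a per-campaign cutoff, the mean of all compounds plus 3 SD, cut at about 60% in these data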;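 note: 0% = DMSO-treated cells and 100% = gossypol-treated cells at 36 µM; higher means less SRC3-driven luciferase light from the GAL4 reporter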
Gli-Sufu block – Gli-Sufu pathway antagonists, primary screen, luciferase luminescence, Sufu-KO-LIGHT cells, uHTS; Sufu-KO-LIGHT fibroblasts, Gli luciferase reporter luminescence; inhibition, % at 5 µM; actives 0.74% (n = 340,000); AID 588413, 2011;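 active = inhibition above about 55%, limit read from the data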;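 note: 0% = DMSO-treated cells and 100% = wells with medium but no cells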
NCOA2 inhibitor – inhibition of GAL4-SRC2 driven luciferase reporter, primary screen, SRC2 inhibitor project, cell-based, luminescence | Nuclear receptor coactivator 2 (Homo sapiens), Q15596 | HEK293 GAL4-SRC2 luciferase reporter | inhibition, % at 9 µM | actives 0.17% (n = 370,000);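 active = inhibition above the mean inhibition of all tested compounds plus 3 SD, set per campaign, cut at about 52% in these data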;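 note: 0% = DMSO treated cells and 100% = cells given Gossypol at 36 µM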
Starred values were filed as active, the others as inactive; x = not tested or not shown. An excerpt weighted towards active compounds, which were near 1.2% of everything screened.

SMILES	COUP-TFII inh	NCOA1 inh	NR5A2 inv ag	NCOA3 inh	Gli-Sufu block	NCOA2 inhibitor
O=C(N/N=C/c1ccc(O)cc1O)c1ccc(CN2C(=O)c3cccc4cccc2c34)cc1	-17	45	65	68*	21	37
CC(C)CC(=O)NC(c1cccs1)c1ccc2cccnc2c1O (stereo not drawn)	x	1	10	8	72*	x
C#CCN1C(=O)[C@]2(OC[C@@H]3Cc4ccccc4[C@@H]3C=C2C)c2ccccc21	28	x	x	x	x	18
COc1cc(OC)c(NC(=O)C(Sc2nc(C)cc(C)c2C#N)c2ccccc2)cc1Cl (stereo not drawn)	8	x	x	x	x	-2
CC(=O)N1c2ccc(S(=O)(=O)N3CCCCC3)cc2CC1C (stereo not drawn)	4	3	11	7	-13	-7
CCOC(=O)c1c(CN2CCN(C)CC2)n(-c2ccccc2)c2cc(Br)c(O)cc12	9	-11	-23	22	13	3
Cc1ccc(-c2nnc(SCC(=O)c3ccc(O)c(O)c3)n2-c2ccc(Cl)cc2)cc1	6	x	x	x	x	1
Cc1ccc(S(=O)(=O)N(C)C)cc1NC(=S)NC(=O)C12CC3CC(CC(C3)C1)C2	-5	-31	9	14	66*	-1
Cc1cc(C)cc(N=c2c([N+](=O)[O-])nn(-c3ccc4c(c3)OCCO4)n2O)c1	8	-7	-6	1	31	0
CCSc1n[nH]c(=O)n1C	-25	x	x	x	x	-6
O=C(N/N=C/c1c[nH]c2ccccc12)c1ccn(Cc2ccc(Cl)cc2Cl)n1	4	-3	20	-3	12	7
CC(C)(C)NC(=O)[C@@H](c1cccnc1)N(C(=O)c1ccco1)c1ccc(C(C)(C)C)cc1	-3	x	x	x	x	x
CC(=O)n1cc(N(C(=O)CCl)c2ccc([N+](=O)[O-])cc2)c2ccccc21	19	-6	34	21	5	56*
CC(=C/c1ccccc1)/C=N/n1c(-c2ccncc2)n[nH]c1=S	27	63*	11	58	-7	36
CN(c1ncnc(N)c1[N+](=O)[O-])C1CCCCC1	27	71*	51	63*	-15	57*
CN(C)CC1CCC/C(=C\c2ccc(OC(=O)/C=C/c3ccccc3)cc2)C1=O (stereo not drawn)	15	-4	-10	-5	1	-6
COc1ccc(C=CC(=O)c2c(N)n(C)c(=O)n(C)c2=O)cc1	-12	x	x	x	x	-21
C=C1C(=O)c2sccc2C(c2ccc(OC)c(OC)c2)C1COC(C)=O (stereo not drawn)	89*	59	71	47	44	84*
C/C(=N\Nc1ncnc2sc(C)c(C)c12)c1ccccn1	12	49	-3	81*	94*	39
COC(=O)C1=C(C)N(Cc2ccc(C(F)(F)F)cc2)C(=NCc2ccccc2C(F)(F)F)NC1c1ccc(Cl)cc1 (stereo not drawn)	13	x	x	x	x	7
Cc1cc(O)cc(=O)n1-c1ccc(Cl)c(C(F)(F)F)c1	11	x	x	x	x	14
CCOC(=O)C1CCCN(CC(O)COc2ccccc2C(C)=O)C1 (stereo not drawn)	6	-21	0	14	6	-1
CC(NC(=O)Nc1nnc(C(F)(F)F)s1)(C(F)(F)F)C(F)(F)F	45*	59	90*	84*	-7	22
C[C@H](CO)N1C[C@H](C)[C@H](CN(C)C(=O)Nc2cccc(F)c2)Oc2cc(Br)ccc2S1(=O)=O	-9	x	x	x	x	-4
CCN(CC)C(=O)CSc1nnc(-c2ccc(C(C)(C)C)cc2)n1Cc1ccco1	24	x	x	x	x	5
CCOC(=O)[C@]12CCCC=C1N(CCCOC)C(=O)[C@@H]2CC(=O)NCc1cccc2ccccc12	-2	x	x	x	x	-26
CCCCn1c(CCl)nc2cc(S(=O)(=O)N3CCOCC3)ccc21	-9	19	10	46	-1	63*
C/C=C/c1ccc([C@H]2[C@@H](CN(CC(C)C)S(=O)(=O)c3ccccc3[N+](=O)[O-])N(C(=O)Nc3cccc(OC)c3)[C@H]2CO)cc1	-2	x	x	x	x	-14

Compound activity as filed in PubChem BioAssay.
